Measured values as given in the supplement of paper PMC4466140.

The binders below were run against AgAbp1 (assay: SPOT peptide array binding signal intensity (averaged, normalized) (arbitrary units (background-subtracted, floor 0; scale differs between SH3 domains)); higher = stronger binding of the SH3 domain to the peptide).
How it was run: (§1)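 GST-fused SH3 domains, from four yeast species, were produced in E. coli BL21(DE3) and captured on glutathione Sepharose. Membranes of cellulose carrying synthetic 15-mer peptides, in which cysteines had been replaced by serines, were exposed to each domain at 10 μg/ml overnight at 4°C in TBS-based blocking buffer. After anti-GST antibody, an HRP anti-mouse secondary and luminol, spots were imaged and quantified using Genespotter. Binding signal is normalized and background-subtracted spot intensity, averaged over replicates, in arbitrary units that differ between domains.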
For IVNKPLPPLPVAGSS, the “SPOT peptide array binding signal intensity” value was 177.

These binders were tested against AgBbc1 in the same assay as above.
How it was run: as §1
In the case of IVNKPLPPLPVAGSS, the “SPOT peptide array binding signal intensity” value is reported as no more than 0.

Each binder was assayed against AgBem1-D1 in the same assay as above.
How it was run: as §1
For IVNKPLPPLPVAGSS, the “SPOT peptide array binding signal intensity” value was 5.5.

The binders below were run against AgBzz1-D1 in the same assay as above.
How it was run: as §1
IVNKPLPPLPVAGSS was tested, and the “SPOT peptide array binding signal intensity” value was 30.

These binders were tested against AgBzz1-D2 in the same assay as above.
How it was run: as §1
For IVNKPLPPLPVAGSS, the “SPOT peptide array binding signal intensity” value was 17.5.

What follows are binders tested against AgCyk3 in the same assay as above.
How it was run: as §1
IVNKPLPPLPVAGSS was tested, and the “SPOT peptide array binding signal intensity” value was no more than 0.

Each binder was assayed against AgFus1 in the same assay as above.
How it was run: as §1
In the case of IVNKPLPPLPVAGSS, the “SPOT peptide array binding signal intensity” value is reported as 1.5.

The binders below were run against AgHof1 in the same assay as above.
How it was run: as §1
IVNKPLPPLPVAGSS was tested, and the “SPOT peptide array binding signal intensity” value was 748.

These binders were tested against AgHse1 in the same assay as above.
How it was run: as §1
IVNKPLPPLPVAGSS was tested, and the “SPOT peptide array binding signal intensity” value was 17.5.

What follows are binders tested against AgLsb1 in the same assay as above.
How it was run: as §1
In the case of IVNKPLPPLPVAGSS, the “SPOT peptide array binding signal intensity” value is reported as no more than 0.

Each binder was assayed against AgLsb4 in the same assay as above.
How it was run: as §1
In the case of IVNKPLPPLPVAGSS, the “SPOT peptide array binding signal intensity” value is reported as 7.5.

The binders below were run against AgMyo5 in the same assay as above.
How it was run: as §1
For IVNKPLPPLPVAGSS, the “SPOT peptide array binding signal intensity” value was no more than 0.

What follows are binders tested against AgNbp2 in the same assay as above.
How it was run: as §1
With IVNKPLPPLPVAGSS the “SPOT peptide array binding signal intensity” value was no more than 0.

What follows are binders tested against AgRvs167 in the same assay as above.
How it was run: as §1
With IVNKPLPPLPVAGSS the “SPOT peptide array binding signal intensity” value was 2.33.

These binders were tested against AgSho1 in the same assay as above.
How it was run: as §1
IVNKPLPPLPVAGSS was tested, and the “SPOT peptide array binding signal intensity” value was 6850.

These binders were tested against AgSla1-D1-D2 in the same assay as above.
How it was run: as §1
IVNKPLPPLPVAGSS was tested, and the “SPOT peptide array binding signal intensity” value was 1.

Each binder was assayed against AgSla1-D3 in the same assay as above.
How it was run: as §1
For IVNKPLPPLPVAGSS, the “SPOT peptide array binding signal intensity” value was no more than 0.

The binders below were run against CaAbp1-D1 in the same assay as above.
How it was run: as §1
In the case of IVNKPLPPLPVAGSS, the “SPOT peptide array binding signal intensity” value is reported as 21.5.

The binders below were run against CaAbp1-D2 in the same assay as above.
How it was run: as §1
IVNKPLPPLPVAGSS was tested, and the “SPOT peptide array binding signal intensity” value was 48.

The binders below were run against CaBbc1 in the same assay as above.
How it was run: as §1
For IVNKPLPPLPVAGSS, the “SPOT peptide array binding signal intensity” value was no more than 0.

The binders below were run against CaBem1-D1 in the same assay as above.
How it was run: as §1
For IVNKPLPPLPVAGSS, the “SPOT peptide array binding signal intensity” value was no more than 0.

Each binder was assayed against CaBzz1-D1 in the same assay as above.
How it was run: as §1
In the case of IVNKPLPPLPVAGSS, the “SPOT peptide array binding signal intensity” value is reported as 459.

These binders were tested against CaBzz1-D2 in the same assay as above.
How it was run: as §1
For IVNKPLPPLPVAGSS, the “SPOT peptide array binding signal intensity” value was no more than 0.

Each binder was assayed against CaCyk3 in the same assay as above.
How it was run: as §1
For IVNKPLPPLPVAGSS, the “SPOT peptide array binding signal intensity” value was 0.5.

These binders were tested against CaFus1 in the same assay as above.
How it was run: as §1
For IVNKPLPPLPVAGSS, the “SPOT peptide array binding signal intensity” value was 232.

Each binder was assayed against CaHof1 in the same assay as above.
How it was run: as §1
For IVNKPLPPLPVAGSS, the “SPOT peptide array binding signal intensity” value was 55.2.

The binders below were run against CaHse1 in the same assay as above.
How it was run: as §1
With IVNKPLPPLPVAGSS the “SPOT peptide array binding signal intensity” value was 1300.

Each binder was assayed against CaLsb1 in the same assay as above.
How it was run: as §1
With IVNKPLPPLPVAGSS the “SPOT peptide array binding signal intensity” value was no more than 0.

Each binder was assayed against CaLsb4 in the same assay as above.
How it was run: as §1
For IVNKPLPPLPVAGSS, the “SPOT peptide array binding signal intensity” value was no more than 0.

Each binder was assayed against CaMyo5 in the same assay as above.
How it was run: as §1
In the case of IVNKPLPPLPVAGSS, the “SPOT peptide array binding signal intensity” value is reported as no more than 0.

What follows are binders tested against CaNbp2 in the same assay as above.
How it was run: as §1
In the case of IVNKPLPPLPVAGSS, the “SPOT peptide array binding signal intensity” value is reported as no more than 0.

The binders below were run against CaRvs167 in the same assay as above.
How it was run: as §1
For IVNKPLPPLPVAGSS, the “SPOT peptide array binding signal intensity” value was 1.17.

What follows are binders tested against CaRvs167-3 in the same assay as above.
How it was run: as §1
For IVNKPLPPLPVAGSS, the “SPOT peptide array binding signal intensity” value was no more than 0.

These binders were tested against CaSho1 in the same assay as above.
How it was run: as §1
With IVNKPLPPLPVAGSS the “SPOT peptide array binding signal intensity” value was 6570.

What follows are binders tested against CaSla1-D1-D2 in the same assay as above.
How it was run: as §1
IVNKPLPPLPVAGSS was tested, and the “SPOT peptide array binding signal intensity” value was 338.

What follows are binders tested against CaSla1-D3 in the same assay as above.
How it was run: as §1
In the case of IVNKPLPPLPVAGSS, the “SPOT peptide array binding signal intensity” value is reported as 0.5.

The binders below were run against ScAbp1 in the same assay as above.
How it was run: as §1
For IVNKPLPPLPVAGSS, the “SPOT peptide array binding signal intensity” value was 378.

Each binder was assayed against ScBbc1 in the same assay as above.
How it was run: as §1
IVNKPLPPLPVAGSS was tested, and the “SPOT peptide array binding signal intensity” value was 0.25.

The binders below were run against ScBem1-D1 in the same assay as above.
How it was run: as §1
In the case of IVNKPLPPLPVAGSS, the “SPOT peptide array binding signal intensity” value is reported as no more than 0.

What follows are binders tested against ScBzz1-D1 in the same assay as above.
How it was run: as §1
With IVNKPLPPLPVAGSS the “SPOT peptide array binding signal intensity” value was no more than 0.

What follows are binders tested against ScBzz1-D2 in the same assay as above.
How it was run: as §1
IVNKPLPPLPVAGSS was tested, and the “SPOT peptide array binding signal intensity” value was no more than 0.

What follows are binders tested against ScCyk3 in the same assay as above.
How it was run: as §1
IVNKPLPPLPVAGSS was tested, and the “SPOT peptide array binding signal intensity” value was no more than 0.

The binders below were run against ScFus1 in the same assay as above.
How it was run: as §1
For IVNKPLPPLPVAGSS, the “SPOT peptide array binding signal intensity” value was 10.

These binders were tested against ScHof1 in the same assay as above.
How it was run: as §1
For IVNKPLPPLPVAGSS, the “SPOT peptide array binding signal intensity” value was 1300.

Each binder was assayed against ScHse1 in the same assay as above.
How it was run: as §1
With IVNKPLPPLPVAGSS the “SPOT peptide array binding signal intensity” value was 32.

The binders below were run against ScLsb1 in the same assay as above.
How it was run: as §1
In the case of IVNKPLPPLPVAGSS, the “SPOT peptide array binding signal intensity” value is reported as no more than 0.

The binders below were run against ScLsb2 in the same assay as above.
How it was run: as §1
In the case of IVNKPLPPLPVAGSS, the “SPOT peptide array binding signal intensity” value is reported as no more than 0.

The binders below were run against ScLsb3 in the same assay as above.
How it was run: as §1
With IVNKPLPPLPVAGSS the “SPOT peptide array binding signal intensity” value was 154.

These binders were tested against ScLsb4 in the same assay as above.
How it was run: as §1
With IVNKPLPPLPVAGSS the “SPOT peptide array binding signal intensity” value was no more than 0.

Each binder was assayed against ScMyo3 in the same assay as above.
How it was run: as §1
With IVNKPLPPLPVAGSS the “SPOT peptide array binding signal intensity” value was no more than 0.

These binders were tested against ScMyo5 in the same assay as above.
How it was run: as §1
IVNKPLPPLPVAGSS was tested, and the “SPOT peptide array binding signal intensity” value was no more than 0.

Each binder was assayed against ScNbp2 in the same assay as above.
How it was run: as §1
IVNKPLPPLPVAGSS was tested, and the “SPOT peptide array binding signal intensity” value was no more than 0.

Each binder was assayed against ScPex13 in the same assay as above.
How it was run: as §1
For IVNKPLPPLPVAGSS, the “SPOT peptide array binding signal intensity” value was 2500.

These binders were tested against ScRvs167 in the same assay as above.
How it was run: as §1
For IVNKPLPPLPVAGSS, the “SPOT peptide array binding signal intensity” value was 97.8.

Each binder was assayed against ScSho1 in the same assay as above.
How it was run: as §1
For IVNKPLPPLPVAGSS, the “SPOT peptide array binding signal intensity” value was 7450.

These binders were tested against ScSla1-D1-D2 in the same assay as above.
How it was run: as §1
For IVNKPLPPLPVAGSS, the “SPOT peptide array binding signal intensity” value was 288.

Each binder was assayed against ScSla1-D3 in the same assay as above.
How it was run: as §1
With IVNKPLPPLPVAGSS the “SPOT peptide array binding signal intensity” value was 1.5.

These binders were tested against SpAbp1-D1 in the same assay as above.
How it was run: as §1
IVNKPLPPLPVAGSS was tested, and the “SPOT peptide array binding signal intensity” value was 1580.

What follows are binders tested against SpBbc1 in the same assay as above.
How it was run: as §1
In the case of IVNKPLPPLPVAGSS, the “SPOT peptide array binding signal intensity” value is reported as 1.

Each binder was assayed against SpBzz1-D1 in the same assay as above.
How it was run: as §1
IVNKPLPPLPVAGSS was tested, and the “SPOT peptide array binding signal intensity” value was 159.
